Data taken from PubChem BioAssay (NCATS).
Records with an inconclusive call do not appear. Active and inactive are the calls of the source. Calls follow the shape of the full dose curve.

What was measured:
[1] = Primary qHTS for inhibitors of SARS-S pseudo-typed particle cell entry (AID 1479145); also: nearly all actives have a fitted effect of over 45% in size; as to activity change, negative = inhibition: series mostly up to about 57 µM
[2] = Primary qHTS for Huh7 cytotoxicity: counterscreen for inhibitors of MERS-S pseudotyped particle cell entry (AID 1479147)
[3] = Primary qHTS for inhibitors of MERS-S pseudo-typed particle cell entry (AID 1479149); also: nearly all actives have a fitted effect of over 60% in size; as to activity change, negative = inhibition: series mostly up to about 57 µM
[4] = Primary qHTS for Vero E6 cytotoxicity: counterscreen for inhibitors of SARS-S pseudo-typed particle cell entry (AID 1479150)
% is scaled to controls: 0 for no effect and ±100 for the full control effect.

COc1cc2c(Nc3ccc(Br)cc3F)ncnc2cc1OCC1CCN(C)CC1
inactive: Potency [1] | Potency [2] | Potency [3] | Potency [4]

COc1ccc(C2C(=O)c3ccccc3C2=O)cc1
inactive: Potency [1] | Potency [2] | Potency [3] | Potency [4]

C[C@@H](N)[C@@H](O)c1ccccc1
inactive: Potency [1] | Potency [2] | Potency [3] | Potency [4]

CCCCOCCOC(=O)c1cccnc1
inactive: Potency [1] | Potency [2] | Potency [3] | Potency [4]

CCC(C(=O)NC(=O)NC(C)=O)c1ccccc1 (configuration not stated)
inactive: Potency [1] | Potency [2] | Potency [3] | Potency [4]

CN1CCN(CC(=O)N2c3ccccc3C(=O)Nc3cccnc32)CC1
inactive: activity change, negative = inhibition [1] -4.78% [at 5.34 µM] | activity change, negative = cytotoxicity [2] 1.37% [at 5.34 µM] | outcome [3] inactive [at 5.34 µM] | outcome [4] inactive [at 5.34 µM]

CCCCCC[C@@H](CCC)C(=O)O
inactive: Potency [1] | Potency [2] | Potency [3] | Potency [4]

CC(=O)OCC[N+](C)(C)C
inactive: Potency [1] | Potency [2] | Potency [3] | Potency [4]

CCN(CC)C(=O)/C(C#N)=C/c1cc(O)c(O)c([N+](=O)[O-])c1
inactive: Potency [1] | Potency [2] | Potency [3] | Potency [4]

NC(=O)NC1NC(=O)NC1=O (configuration not stated)
inactive: Potency [1] | Potency [2] | Potency [3] | Potency [4]

CCn1ccc(NS(=O)(=O)c2ccc(N)cc2)nc1=O
inactive: Potency [1] | Potency [2] | Potency [3] | Potency [4]

OC[C@@H](O)[C@@H](O[C@@H]1O[C@H](CO)[C@H](O)[C@H](O)[C@H]1O)[C@H](O)[C@@H](O)CO
inactive: Potency [1] | Potency [2] | Potency [3] | Potency [4]

COc1cccc(OC)c1C(=O)N[C@@H]1C(=O)N2[C@@H]1SC(C)(C)[C@@H]2C(=O)O
inactive: Potency [1] | Potency [2] | Potency [3] | Potency [4]

CN(C)CCc1c[nH]c2ccc(Cn3cncn3)cc12
inactive: Potency [1] | Potency [2] | Potency [3] | Potency [4]

O=C(NCC1CCCCN1)c1cc(OCC(F)(F)F)ccc1OCC(F)(F)F (configuration not stated)
inactive: Potency [1] | Potency [2] | Potency [3] | Potency [4]

CC(C)(C(=O)c1cccnc1)c1cccnc1
inactive: Potency [1] | Potency [2] | Potency [3] | Potency [4]

O=C(O)COc1nn(Cc2ccccc2)c2ccccc12
inactive: Potency [1] | Potency [2] | Potency [3] | Potency [4]

CC(C(=O)O)c1ccc2c(c1)[nH]c1ccc(Cl)cc12 (configuration not stated)
inactive: Potency [1] | Potency [2] | Potency [3] | Potency [4]

CO[C@@]1(NC(=O)C2SC(=C(C(N)=O)C(=O)O)S2)C(=O)N2C(C(=O)O)=C(CSc3nnnn3C)CS[C@@H]21 (some centres not stated)
inactive: Potency [1] | Potency [2] | Potency [3] | Potency [4]

Cc1noc(NS(=O)(=O)c2ccc(N)cc2)c1C
inactive: Potency [1] | Potency [2] | Potency [3] | Potency [4]

CS(=O)(=O)c1ccc([C@@H](O)[C@@H](CO)NC(=O)C(Cl)Cl)cc1
inactive: Potency [1] | Potency [2] | Potency [3] | Potency [4]

CCOc1ccc(NC(=O)CC(C)O)cc1 (configuration not stated)
inactive: Potency [1] | Potency [2] | Potency [3] | Potency [4]

CC(=O)O[C@@H]1CC2C3CCc4cc(OC(=O)c5ccccc5)ccc4C3CCC2(C)[C@H]1OC(C)=O (some centres not stated)
inactive: Potency [1] | Potency [2] | Potency [3] | Potency [4]

COc1ccc(NS(=O)(=O)c2ccc(N)cc2)nn1
inactive: Potency [1] | Potency [2] | Potency [3] | Potency [4]

CC1CCN(CCCC(=O)c2ccc(F)cc2)CC1
inactive: Potency [1] | Potency [2] | Potency [3] | Potency [4]

CC(=O)NC[C@H]1CN(c2ccc(N3CCOCC3)c(F)c2)C(=O)O1
inactive: Potency [1] | Potency [2] | Potency [3] | Potency [4]

Cc1cc(O)cc(C)c1Cl
inactive: Potency [1] | Potency [2] | Potency [3] | Potency [4]

CC1(C)O[C@@H]2C[C@H]3[C@@H]4C[C@H](F)C5=CC(=O)C=C[C@]5(C)[C@@]4(F)[C@@H](O)C[C@]3(C)[C@]2(C(=O)CO)O1
inactive: Potency [1] | Potency [2] | Potency [3] | Potency [4]

CC1(C)O[C@H]2CC(=O)OC[C@]23[C@H]2CC[C@@]4(C)[C@H](c5ccoc5)OC(=O)[C@H]5O[C@]54[C@]2(C)C(=O)C[C@@H]13
inactive: Potency [1] | Potency [2] | Potency [3] | Potency [4]

CC(C)=CCC/C(C)=C/CO
inactive: Potency [1] | Potency [2] | Potency [3] | Potency [4]

CN1[C@@H]2CC(OC(=O)[C@H](CO)c3ccccc3)C[C@H]1[C@@H]1O[C@@H]12 (some centres not stated)
inactive: Potency [1] | Potency [2] | Potency [3] | Potency [4]

COc1c2occc2cc2ccc(=O)oc12
inactive: Potency [1] | Potency [2] | Potency [3] | Potency [4]

O=c1[nH]c(=O)n([C@H]2O[C@H](CO)[C@@H](O)[C@@H]2O)cc1/C=C\Br
inactive: Potency [1] | Potency [2] | Potency [3] | Potency [4]
